Data published in PubChem BioAssay (NCI).
Compounds without any hit were thinned out: in the full panel of roughly 79,000, 15% have a hit. A number with no mark means an inactive call. Calls of active or inactive are those of the source. Cut-off read from the data, not from the text of the source: active = growth inhibition above about 70%; inactive = the rest.

Columns and labels:
[1] = NCI Yeast Anticancer Drug Screen. Data for the rad50 strain (AID 155);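 note: 0% = growth of vehicle-only cultures of the same strain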; settings: S. cerevisiae rad50 strain growth inhibition; at 50.0 µM; hits give high values
Outline: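 Relative growth inhibition (compound vs vehicle) was measured in yeast with a defined repair-gene alteration.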

[2] = NCI Yeast Anticancer Drug Screen. Data for the mec2-1 strain (AID 157); settings: S. cerevisiae mec2-1 strain, at 50.0 µM, hits give high values
Outline: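 Cells of the genetically defined mec2-1 yeast strain are incubated with test compound. Inhibition of growth is calculated against vehicle-treated controls.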

[3] = NCI Yeast Anticancer Drug Screen. Data for the sgs1 mgt1 strain (AID 161);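 note: 0% = growth of cultures given vehicle only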; settings: S. cerevisiae sgs1 mgt1 strain, at 50.0 µM, hits give high values
Outline: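 Genetically altered yeast, compound exposure, growth inhibition relative to vehicle.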

[4] = NCI Yeast Anticancer Drug Screen. Data for the cln2 rad14 strain (AID 165);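 note: 0% = growth equal to vehicle treated cultures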; settings: S. cerevisiae cln2 rad14 strain, at 50.0 µM, hits give high values
Outline: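 The screen exposed genetically defined yeast (cln2 rad14) to test compounds and scored growth inhibition relative to vehicle-treated controls.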

[5] = NCI Yeast Anticancer Drug Screen. Data for the bub3 strain (AID 167); settings: S. cerevisiae bub3 mutant strain, at 50.0 µM, hits give high values
Outline: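 Screening used yeast with an engineered genetic alteration affecting cell cycle control. Compound-exposed cultures were compared with vehicle cultures, and reduced growth was taken as inhibition.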

[6] = NCI Yeast Anticancer Drug Screen. Data for the mlh1 rad18 strain (AID 175); settings: S. cerevisiae mlh1 rad18 strain growth inhibition; at 50.0 µM; hits give high values
Outline: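 Compound-treated yeast growth, normalised to vehicle controls. Strain bears defined DNA repair mutations.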

| Structure (SMILES) | growth inhibition [1] [%] | growth inhibition [2] [%] | growth inhibition [3] [%] | growth inhibition [4] [%] | growth inhibition [5] | growth inhibition [6] |
| --- | --- | --- | --- | --- | --- | --- |
| CC(=O)Nc1cc(N)ccc1C | 7.15 | 4.45 | 1.65 | -18.2 | 10.6% | -14.3% |
| Cc1ccc(C)c2nc3c(C)ccc(C)c3cc12 | 22.5 | 1.4 | 13 | -25.9 | -0.45% | 14.3% |
| CCOC(=O)CC1C(O)C(=O)N(C)C1c1ccccc1 (stereo not drawn) | 21 | -8.05 | 1.75 | 42.3 | 9% | -50.4% |
| CC1CCCCN1S(=O)(=O)N(C)C (stereo not drawn) | 8.65 | 27.1 | -4.95 | -6.1 | 9.55% | 6.15% |
| COc1c(-c2ccccc2)c(=O)n2c3cc(C)c(C)cc3n(C)c2c1C#N | -13.4 | -0.4 | 18.5 | -13.9 | -31.1% | -2.85% |
| Cc1ccc(F)c(N)c1 | 26.8 | -17.2 | 24.1 | 5.8 | 5.75% | 27.9% |
| CS(=O)(=O)C(CCC(=O)C(c1ccccc1)c1ccccc1)C(=O)c1ccccc1 (stereo not drawn) | -7.7 | -11 | -20.5 | -39.5 | -1.55% | -29.2% |
| CC(O)C1OC(=O)C(O)C1O (stereo not drawn) | -0.75 | 4.95 | -14.8 | -5.9 | 5.95% | -6.05% |
| COc1ccc(Br)cc1C=Nc1ccccc1 | 14.9 | 3.05 | 19.2 | -8.05 | 9.05% | 4.85% |
| COC1OC(COC(=O)Nc2ccccc2)C2OC12 (stereo not drawn) | 8.45 | 2.8 | 24.6 | -55.4 | -10% | 1.25% |
| Cc1cccc(NC(=O)COc2ccc(Cl)cc2)c1C | 12.4 | 8.6 | 5.1 | -15.2 | 13.1% | -4.7% |
| O=C(/C=N/O)Nc1cccc(Cl)c1I | 18.4 | -5.2 | 30.1 | 2.95 | 12.6% | 10.4% |
| c1ccc2c(c1)Cc1ccccc1-2 | 1.5 | -17.2 | -10.6 | -19.5 | -20.9% | -19.1% |
| CCCCC(CC)OC(=O)c1cccc(C)c1 (stereo not drawn) | 9.15 | 2.25 | 17.8 | -7.4 | -0.05% | 7.1% |
| CC(=O)Nc1ccc2c(c1)C(P(=O)(OC(C)C)OC(C)C)c1ccccc1-2 (stereo not drawn) | 6 | 19.6 | 18.1 | -1.4 | 34.4% | -2.8% |
| CC(C)OC(=O)Oc1ccc(Cl)cc1Cl | 6.2 | -19.1 | 10.1 | -47.2 | -9.95% | 3.45% |
| CC(C)=C/C(C)=N/Nc1ccc([N+](=O)[O-])cc1[N+](=O)[O-] | 5.9 | 5.6 | 13.5 | 2.05 | 12.8% | -0.2% |
| CCCCCOC(=O)Nc1ccc(OCC)cc1 | -9.15 | -4.95 | -3.15 | -21.9 | -1.3% | -4.25% |
| C=C1C(=O)OC2CC(=C)C3CC=C(C)C3CC12 (stereo not drawn) | 41.8 | 21.5 | 19 | 41.6 | 25.8% | 44.1% |

| Structure (SMILES) | growth inhibition [1] [%] | growth inhibition [2] [%] | growth inhibition [3] [%] | growth inhibition [4] [%] | growth inhibition [5] | growth inhibition [6] |
| --- | --- | --- | --- | --- | --- | --- |
| CC(C)CCC(C)C1CCC2C3CC/C(=N/Nc4ccc([N+](=O)[O-])cc4[N+](=O)[O-])C(C)(CCC(=O)O)C3CCC12C (stereo not drawn) | -45.8 | -12.2 | -24.9 | -24.2 | -0.1% | -3.4% |
| Cc1ccc(N=Nc2ccc(O)c(CN(C)C)c2)cc1C | -26.4 | -29.5 | 48.5 | -11 | 49% | 36.2% |
| Nc1ccc(C2=Nc3ccccc3SC(c3ccccc3O)C2)cc1 (stereo not drawn) | 24.8 | 13.5 | 11.5 | 19 | 50.8% | 6% |
| N#CCOc1ccc(/C=C/C(=O)c2ccc(Cl)cc2)cc1 | -39.5 | -53.6 | -23.1 | -23.1 | 20.4% | -21.2% |
| COc1ccc(NC(=O)C(=O)Cc2nc3ccc(C(=O)c4ccccc4)cc3[nH]c2=O)c([N+](=O)[O-])c1 | 36 | 2.65 | 12.7 | 19.1 | 11.8% | 22.6% |
| Nc1cccc(C(F)(F)F)c1[N+](=O)[O-] | -8.25 | -28 | -22.4 | -23.4 | -25.9% | 18.1% |
| COc1cccc(Cc2cncc3c(O)c(OC)ccc23)c1O | 2.3 | -6.4 | -8.05 | 3 | -1.9% | 9.95% |
| NCc1ccccc1[N+](=O)[O-] | 11.4 | 6.2 | 3.5 | -1.6 | 3.5% | 12% |
| O=[N+]([O-])c1cccc(-c2oc(C=Nc3ccccc3)c([N+](=O)[O-])c2-c2cccc([N+](=O)[O-])c2)c1 | -5 | -0.8 | 9.45 | 14.4 | 17.6% | 19.6% |
| CC(C)C1=CC2=C(C(=O)C1=O)C13CCCC(C)(C)C1CC2OC3=O (stereo not drawn) | 14.3 | -45.1 | 23.6 | -12.3 | -2.6% | 85.5% (active) |
| COC1(OC)CCCc2c1no[n+]2[O-] | -43.4 | -11.3 | -50.2 | -16.7 | 16.5% | -21.2% |
| Cc1n(C)c(C(O)c2ccccc2)c(Br)[n+]1C (stereo not drawn) | 9.3 | 1.4 | 8.25 | -12.1 | 77.7% (active) | 12.6% |
| CNC(=S)SCc1ccc(Cl)cc1 | -10.6 | -12.5 | 11.4 | -36.6 | 40.8% | 2.7% |
| CSc1ccc(C2=CCCCC2)cc1 | -4.35 | -1.7 | 0.05 | -15 | 0.95% | 17.9% |
| CCOC(=O)c1c[nH]c2cc3c(cc2c1=O)CCS3 | -27.4 | -57 | -1.45 | 3.95 | 9% | -7.35% |
| CC(=O)Nc1cc2cc(NC(=O)C(Cl)(Cl)Cl)ccc2oc1=O | -24.3 | -17.4 | -4.65 | 0.55 | -11.7% | -24.6% |
| CCOc1ccc(NC(=S)NC=C(C(N)=O)C(N)=O)cc1 | -47.3 | -41.3 | -10.7 | 19.2 | 3.9% | -22.6% |
| Cc1ccc([N+](=O)[O-])c(P(=O)(O)O)c1 | 12.6 | 13 | -14.7 | -3.45 | 3.4% | -12.2% |
| Cc1[nH]ccc2c3ccc(=O)cc3n(S(=O)(=O)O)c12 | 10.7 | -8.3 | -1.45 | 18.4 | 16.8% | -7.25% |
